# Experimental data reported in the emibetuzumab library of Makowski et al. (2022).
# This is one part of the list. The hit rate among all sequences tested is not known here.
# B1: VH:VL chains; a variant is named by its letters at X, in order (parent)
# chain 1: QVQLVQSGAEVKKPGASVKVSCKASGYTFTDYXMHWVRQAPGQGLEWMGXVNPNXXXTTYNQKFEGRVTMTTDTSTSTAYMELRSLRSDDTAVYYCARXNXLDXWGQGTTVTVSS
# chain 2: DIQMTQSPSSLSASVGDRVTITCSVSSSVSSIYLHWYQQKPGKAPKLLIYSTSNLASGVPSRFSGSGSGTDFTLTISSLQPEDFATYYCQVYSGYPLTFGGGTKVEIK
# Variants of: B1
# Experiment: yeast display scFab, FACS + sequencing
# Details: with MET
# Summary of the method: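 Two magnetic rounds on Protein A beads coated with HGFR-Fc, followed by FACS, were used to enrich a yeast surface scFab library mutated in the heavy-chain CDRs. FACS gated the top 50% antigen-positive cells after 3 h labelling at room temperature with 1 nM HGFR-Fc and anti-Myc in PBSB plus 1% milk. Binding to the antigen was scored positive when a sequence occurred in both antigen-positive samples from deep sequencing and negative when it occurred only in the input.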
row,Variant,antigen binding call
1,DKEGGAVV,no binding
2,DAGGGDWV,no binding
3,VTTRADVF,no binding
4,DGGRAFWF,no binding
5,VARKGVGV,no binding
6,YRGAGALV,binds
7,YTGTSDWV,no binding
8,YARADSSV,no binding
9,VKEADAWV,no binding
10,YRRGSSSV,binds
11,YTRGSAWV,no binding
12,YKRRDAWV,no binding
13,YKRGSASV,binds
14,YKRGSAWV,binds
15,YRRGSASV,binds
16,SKKGDFWV,no binding
17,VETEGDWD,no binding
18,VRAETDVY,no binding
19,YRRGSSLV,binds
20,DAEGDAGD,no binding
21,VKGRGAGS,binds
22,VKGRGSGS,binds
23,VKGRASAS,no binding
24,VGGRGDGS,no binding

row,Variant,antigen binding call
1,VKGGSFGS,no binding
2,VTEGGDVA,no binding
3,YTTGGDWA,no binding
4,DATGGSVD,no binding
5,DTGGDDGF,no binding
6,YARADDAS,no binding
7,VETGGAAA,no binding
8,VRRGGSAA,binds
9,VEGEDAAA,no binding
10,VRRGGAAA,binds
11,VRTGGAAA,binds
12,VETGGAVA,no binding
13,VEGGGDWA,no binding
14,VEGAASWF,no binding
15,SRKGAASD,no binding
16,YRKGSASD,binds
17,YRKGAASD,binds
18,VEAGDALV,no binding
19,YRARGALV,binds
20,VRAGDALV,no binding
21,YRAKSALV,binds
22,VRARGALV,binds
23,YTAGSALV,no binding
24,VGGTGDVF,no binding

row,Variant,antigen binding call
1,DGGADVGA,no binding
2,DKGTDVGA,no binding
3,FARGASGV,no binding
4,FRRGSSGS,binds
5,FRRGGSGV,binds
6,FRRGGSGS,binds
7,FRRGSSGD,binds
8,DAGAAAGD,no binding
9,DKREADVA,no binding
10,FKKGSSAA,binds
11,FRAGGSAA,binds
12,FKGEDAVA,no binding
13,FKKGSAVA,binds
14,FKKGSFGA,no binding
15,FKGEGDAA,no binding
16,VKRGSSAA,binds
17,FEEEGSAA,no binding
18,ATTKSDAA,no binding
19,SREAADWV,no binding
20,DAGGGDVA,no binding
21,DARENAGY,no binding
22,DEGTGALA,no binding
23,FKRGSSAA,binds
24,FKRKNSAA,no binding

row,Variant,antigen binding call
1,FRRGDSAA,binds
2,FRRGGSAA,binds
3,FGRGSSWA,no binding
4,FRRGSSAA,binds
5,DGERTAGV,no binding
6,VREEGDGA,no binding
7,VTTGGDGV,no binding
8,YRARGAWY,binds
9,YRAGGDWY,binds
10,YRAGGAWY,binds
11,YTAGSDWY,no binding
12,DRAGDDWY,no binding
13,YRAGGYWY,binds
14,DGGTSYSV,no binding
15,SKEAGYSV,no binding
16,VTGEDDAV,no binding
17,ATGANSLD,no binding
18,YRAKGAWY,binds
19,YEKGGDVY,no binding
20,YRKGGAWY,binds
21,DGGTNDVD,no binding
22,DTKAASWV,no binding
23,VKGRADSF,no binding
24,VKKESSGF,no binding

row,Variant,antigen binding call
1,VKKGSSLF,binds
2,YKERGDVF,no binding
3,YKKGSSLF,binds
4,YRKGGAWV,binds
5,YRKEAAWV,binds
6,YRTADDWV,no binding
7,SAEGGSSA,no binding
8,FGAKTASF,no binding
9,YRAAGDVA,binds
10,YRGGSDVA,binds
11,VRGGSDVA,no binding
12,YTAGSDVA,no binding
13,VRAGDDVA,no binding
14,YRAETDVA,no binding
15,DRGRSDVA,no binding
16,YAAGGDVA,no binding
17,YRAGDDVA,binds
18,DAGGGAAV,no binding
19,AGGGNDWV,no binding
20,VAAKNDGA,no binding
21,VAKENAVA,no binding
22,YRKGSSGF,binds
23,YGKGTSGF,no binding
24,YRKGSSLF,binds

row,Variant,antigen binding call
1,YETTDSWV,no binding
2,YTRGASWV,no binding
3,YTKAASWV,no binding
4,YRGASSWV,binds
5,YRGGASWV,binds
6,YAEATDLY,no binding
7,VTEGDSGV,no binding
8,VTTGSASF,no binding
9,DTEEGDWV,no binding
10,DRRGDASD,no binding
11,YRRGDASD,binds
12,YRRGSAVD,binds
13,YRRGSASD,binds
14,YRGEGASD,binds
15,YTGTSASD,no binding
16,YTAAADLV,no binding
17,YETEGDVF,no binding
18,YRRGGASD,binds
19,DAGGGAVY,no binding
20,YTGRAALA,no binding
21,YRKKGDLA,no binding
22,YRGKGSLA,binds
23,YRGRSALA,binds
24,YRGKGALA,binds

row,Variant,antigen binding call
1,YRKGAALA,binds
2,VTGTGDGV,no binding
3,AETKGAVA,no binding
4,DGGENAGD,no binding
5,VAGGDAVV,no binding
6,YRGKSALA,binds
7,FAAGGAAS,binds
8,FRGGGAVS,binds
9,FREGGAVS,no binding
10,FAGTSVGS,no binding
11,FAGGGFAV,no binding
12,FRGGGSVS,binds
13,FAAGGAWA,no binding
14,FAAGSSGS,no binding
15,FAGGSFAS,binds
16,DTERDDAV,no binding
17,DGGTGDVF,no binding
18,FAGGGAGS,binds
19,FAGGGAGA,no binding
20,FAGGGASD,no binding
21,YTEEGDWV,no binding
22,SAAGGDVA chain 1 L45S,no binding
23,YRKGSAGD,binds
24,YEKGGAGD,binds

row,Variant,antigen binding call
1,YRKGSALD,binds
2,YEKGGDVD,no binding
3,YRKGTAGD,binds
4,YEGGGDGD,no binding
5,YRRANFLD,no binding
6,YAGEGDGA,no binding
7,VTTADDWV,no binding
8,YKGRGVGV,binds
9,YKERDVGV,no binding
10,SKEGGVGV,no binding
11,YRGKGVGV,no binding
12,YKGKGVGV,binds
13,YKGRGVVV,binds
14,DKGRSVGV,no binding
15,AARADDGS,no binding
16,SAAGGDGV chain 1 L45S,no binding
17,FRERGAGY,no binding
18,FRERGAGD,binds
19,FGRGGVGD,no binding
20,FTETGAGD,no binding
21,FRRGGAGD,binds
22,FRRGGAVD,binds
23,FRRGGSVD,binds
24,FTEEGAGD,no binding

row,Variant,antigen binding call
1,VATGDFGV,no binding
2,YKTGGALY,binds
3,YETETALY,no binding
4,SKGENALY,no binding
5,VKTGGDVY,no binding
6,YKAGGALY,binds
7,YKKTGDLY,no binding
8,AARADDAV,no binding
9,YRTGGAGD,binds
10,YRTGGSGD,binds
11,DREEGSGD,no binding
12,DATGGAGD,no binding
13,FATGGSGD,no binding
14,SETGGAGD,no binding
15,YRTGGAWD,binds
16,YRTGDSGD,binds
17,FTRTNFLS,no binding
18,VKEKGDVA,no binding
19,YAARGSAA,no binding
20,YKRRGSAA,binds
21,YTRAGSAA,no binding
22,YRGRSSAA,binds
23,YKARGSAA,binds
24,YRAKGSAA,binds
